Calls of active or inactive are those of the source. The calls were made as follows: active = hit-call score of the fitted dose curve at least 0.9, where 1 is the maximum; inactive = score below 0.9.
Experiment: APR_HepG2_MitoticArrest_24hr: Apredica 24-hour HepG2 Assay for Mitotic Arrest (AID 2282910)
Conditions: high-content imaging, actives raise or lower the signal
Experimental: APR_HepG2_24hr is a cell-based, multiplexed-readout assay that uses HepG2, a human liver cell line, with measurements taken at 24 hours after chemical dosing in a 384-well plate.APR_HepG2_MitoticArrest_24hr is one of 10 assay component(s) measured or calculated from the APR_HepG2_24hr assay. It is designed to make measurements of cell phenotype, a form of morphology reporter, as detected with fluorescence intensity signals by HCS Fluorescent Imaging technology.Data from the assay component APR_HepG2_MitoticArrest_24hr was analyzed into 1 assay endpoint. This assay endpoint, APR_HepG2_MitoticArrest_24hr, was analyzed with bidirectional fitting relative to DMSO as the negative control and baseline of activity. Using a type of morphology reporter, measures of protein for gain or loss-of-signal activity can be used to understand the signaling at the pathway-level as they relate to the gene . Furthermore, this assay endpoint can be referred to as a primary readout, because this assay has produced multiple assay endpoints where this one serves a signaling function. To generalize the intended target to other relatable targets, this assay endpoint is annotated to the cell cycle intended target family, where the subfamily is arrest.
Cells were treated with dimethyl sulfoxide (DMSO) as a solvent control at a final concentration of 0.5% v/v or with compounds in DMSO with a resulting final DMSO concentration of 0.5% v/v. Compound treatment was done at concentrations of 0.39, 0.78, 1.56, 3.12, 6.24, 12.5, 25, 50, 100, and 200 uM in duplicate on each plate. Cells were treated with compounds for 1, 24, or 72 hr. Carbonyl […] m-chloro-phenylhydrazone (CCCP) and taxol were used as positive controls for mitochondrial function and cytoskeletal stability, respectively; DMSO served as the negative control for this experiment. Cells were fixed by the direct addition of 50 uL formaldehyde in Hank's Balanced Salt Solution (HBSS) to a final concentration of 3.7%. After incubation in the fixation medium for 30 min at room temperature (293-298 K), cells were rinsed twice with HBSS and treated with cell permeabilization buffer (16 uL of 0.5% Triton X-100) for 10 min at room temperature (293-298 K) before labeling. For mitochondrial membrane potential and mitochondrial measurements, pre-fixed cells were incubated with 50 uL of MitoTracker Red CMXRos (Invitrogen) at a concentration of 250 nM for 30 min before fixation. In the remaining cases, post-fixed cells were labeled by incubation with a multiplexed mixture of primary antibodies in HBSS for 60 min at room temperature (293-298 K) to detect immunoreactivity of c-Jun (1:500), phospho-histone H3 (1:100), phospho-histone H2A.x (1:200), p53 (1:400), alpha-tubulin (1:200) and Hoechst 33342 (2 ug/mL). Cells were labeled for multiplexed imaging on two separate plates: a) Hoechst 33342, MitoTracker Red, phospho-histone H3, and alpha-tubulin, and b) Hoechst 33342, phospho-histone H2A.x, and c-Jun. A final rinse with HBSS (50 uL) was performed before analysis. The primary and secondary antibodies for the proteins were phospho-histone H3 (rabbit anti-phospho-histone H3 and FITC-donkey anti-rabbit IgG), phospho-histone H2A.x (mouse anti-phospho-histone H2A.x and FITC-donkey anti-mouse IgG), c-Jun (rabbit anti-phospho-c-Jun and Cy3-donkey anti-rabbit IgG), p53 (sheep anti-p53 and Cy5-donkey anti-sheep IgG), alpha-tubulin (mouse anti-alpha-tubulin and Cy5-donkey anti-mouse IgG). These antibodies are available as the CellCiphr HepG2 assay kit (Millipore).Digital images of each well were captured using a Cellomics ArrayScan VTI (Thermo Scientific Cellomics) (0.8 NA objective, 0.63x optical coupler, and XF-93 filter set) at 20x magnification. The images were acquired using the autofocus feature of the ArrayScan instrument, which entails the following steps. First, the camera focuses on channel 1 (Hoechst 33342), where nuclei are identified. Second, a Z offset of 1 um is used for capturing mitochondria (MitoTracker Red). […]

| Structure (SMILES) | outcome | AC50 |
| --- | --- | --- |
| Cc1ccc(N=C=O)cc1N=C=O | inactive | – |
| C[N+](C)(C)CC1CO1 (stereo not given) | inactive | – |
| O=Cc1ccco1 | inactive | – |
| CCCCCCCCn1sccc1=O | – | 7.54 µM (active) |
| Cn1cc(-c2ccccc2)c(=O)c(-c2cccc(C(F)(F)F)c2)c1 | inactive | – |
| C1=Cc2cccc3cccc1c23 | inactive | – |
| COc1cc(C=O)cc2c1[C@H](COC(N)=O)[C@]1(OC(C)=O)ON2C[C@H]2[C@@H]1N2C(C)=O | inactive | – |
| c1ccc(NNc2ccccc2)cc1 | inactive | – |
| O=C1CCCO1 | inactive | – |
| O=C(Nc1ccccc1)c1ccccc1I | inactive | – |
| CCC[CH2][Sn]([Cl])([CH2]CCC)[CH2]CCC | – | 0.336 µM (active) |
| O=C(O)C1C2CCC(O2)C1C(=O)O (stereo not given) | – | 26.6 µM (active) |
| Nc1ccc(Cl)cc1N | inactive | – |
| Cc1ccc([N+](=O)[O-])cc1 | inactive | – |
| CN(C)c1ccc(C(=O)c2ccc(N(C)C)cc2)cc1 | – | 0.538 µM (active) |
| CS(=O)(=O)NC(=O)c1cc(Oc2ccc(C(F)(F)F)cc2Cl)ccc1[N+](=O)[O-] | inactive | – |
| CN(C)C(=O)Nc1ccc(Cl)cc1 | inactive | – |
| CCOC(=O)[C@]1(c2ccccc2)Oc2ccccc2[C@@H]1N | – | 111 µM (active) |
| Brc1ccc(Oc2ccccc2)cc1 | inactive | – |
| C[C@]12C=CC3=C4CCC(=O)C=C4CC[C@H]3[C@@H]1CC[C@@H]2O | – | 32.7 µM (active) |

| Structure (SMILES) | outcome | AC50 |
| --- | --- | --- |
| CN(C)c1ccccc1 | inactive | – |
| N#CC(Br)Br | – | 45.4 µM (active) |
| O=C(Oc1ccc(Br)cc1)N1CCN2CCC1CC2 | inactive | – |
| Cc1cccc(N)c1N | inactive | – |
| CCOc1cccc(C2(N3CCN(c4ccccc4)CC3)CCC(C)CC2)c1 (stereo not given) | inactive | – |
| CNC(=O)Oc1cccc2c1OC(C)(C)C2 | inactive | – |
| N#CC(Br)(Br)C(N)=O | inactive | – |
| CCC(C)c1ccc(O)cc1 (stereo not given) | inactive | – |
| CC(O)CCO (stereo not given) | inactive | – |
| COC(=O)c1ccccc1N | inactive | – |
| CC(C)(OOC(C)(C)c1ccccc1)c1ccccc1 | – | 29.9 µM (active) |
| COP(=S)(OC)SCN1C(=O)c2ccccc2C1=O | inactive | – |
| CCNS(=O)(=O)C(F)(F)C(F)(F)C(F)(F)C(F)(F)C(F)(F)C(F)(F)C(F)(F)C(F)(F)F | – | 46.3 µM (active) |
| O=[N+]([O-])c1ccc(Oc2ccc(Cl)cc2Cl)cc1 | inactive | – |
| CCCCC(CC)COC(=O)c1ccc(C(=O)OCC(CC)CCCC)c(C(=O)OCC(CC)CCCC)c1 (stereo not given) | inactive | – |
| CC(C)N(Cc1ccccc1)C(=O)C(C)(C)C | inactive | – |
| c1ccc2c(c1)oc1ccccc12 | inactive | – |
| Nc1ccc(N=Nc2ccccc2)cc1 | inactive | – |
| Clc1ccc(Cl)c(Cl)c1 | inactive | – |
| OCCCBr | inactive | – |

Reference: PubChem BioAssay (EPA / NIEHS)
